Experimental data taken from PubChem BioAssay (NCI).
Compounds without any hit were thinned out: in the full panel of roughly 83,000, 20% have a hit.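 Growth was measured after 48 h exposure to one concentration of compound in 96-well plates. Values under 10 count as active.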 A number with no mark means an inactive call. Calls of active or inactive are those of the source.

system: A498 renal; assay: NCI-60 one-dose screen, 48 h (100 = growth as untreated, 0 = no growth, -100 = all killed); conditions: 10 µM unless noted

`COc1cc(-c2nn(-c3cccc(NC(=O)Nc4cc(C(F)(F)F)cc(C(F)(F)F)c4)c3)cc2-c2ccncc2)ccc1Cl` was tested, and the growth was -14.6% (active).
With `O=[N+]([O-])c1cc(Cl)c2[nH]c3c(Cl)cc([N+](=O)[O-])cc3c2c1` the growth was -26.6% (active).
For `COc1cc(-c2nn(-c3cccc(NC(=O)c4cccc(C(F)(F)F)c4)c3)cc2-c2ccncc2)ccc1Cl`, the growth was -19% (active).
In the case of `COc1ccc(C2=C(c3cc(OC)c(OC)c(OC)c3)C(=O)CC2)cc1`, the growth is reported as -4.31% (active).

Going from `COc1ccc(C(=O)c2cc(OC)c3c(c2)OCO3)cc1O` to `COc1ccc(-c2c(N)n[nH]c2-c2cc(OC)c3c(c2)OCCO3)cc1`, the growth rises from 61.9% to 71.4%.

Compared with `CCOC(=O)NNC(=S)Nc1ccccc1`, `O=C(/C=C/c1ccccc1)c1cccc(O)c1` is higher in growth: 95.1% for the first, 114% for the second.

Going from `N#Cc1c(-c2ccccc2)nc(SCC(=O)N2CCN(c3ccccc3)CC2)[nH]c1=O` to `C=C1c2nc3ccccc3n2C=C(c2ccc(Cl)cc2)N1Cc1ccccc1`, the growth falls from 116% to 84.7%.

Going from `Cc1cc(C(C)(C)C)ccc1S` to `CCOC(=O)c1ccc2c(c1)c1c(C)c3cccnc3c(C)c1n2C`, the growth falls from 92.8% to 83.4%.

Going from `CCOC(=O)C1=C(C)NC(C)=C(C(=O)OCC)C1(C)C` to `O=C(O)Cc1cccc(=O)c(O)c1C(=O)O`, the growth rises from 108% to 114%.

First: COc1ccc(CNCCCN2C(=O)c3ccc4c5c(ccc(c35)C2=O)C(=O)N(CCCNCCCCNCCCN)C4=O)c(OC)c1OC
Second: COc1cc(NCCCCCN)c2ncccc2c1
The growth of the first is lower: 80% for the first, 116% for the second.

Compared with `NNc1cccc(/C=C/c2ccccc2)cc1=O`, `c1ccc(-c2nnc(-c3ccccn3)s2)nc1` is higher in growth: 83.9% for the first, 117% for the second.

Going from `O=C(Nc1ccncc1)C(=O)c1cn(S(=O)(=O)c2ccc(Br)cc2)c2ccccc12` to `COc1cc(-c2nn(C(=O)NS(=O)(=O)c3ccccc3)cc2-c2ccncc2)ccc1Cl`, the growth rises from 47.3% to 60.3%.

First: O=C(/C=C/c1cc(-c2ccc3c(c2)OCO3)n[nH]1)c1ccc2c(c1)OCO2
Second: Cc1ccc(Cc2c(C=O)nc(N)[nH]c2=O)c2ccccc12
The growth of the first is lower: 93.3% for the first, 118% for the second.

First: CCCOC(=O)n1cccc1
Second: COc1ccc(-c2cnnn2-c2nonc2-n2cccc2)cc1OC
The growth of the first is higher: 106% for the first, 56.3% for the second.

Compared with `CCN(CC)c1ccc(CNc2ccnc3ccccc23)cc1`, `CCCCN(CCCC)C(=N)c1ccnc2ccccc12` is higher in growth: 48.2% for the first, 90.6% for the second.

Going from `COc1cccc(-c2cc3c(O)cc(C#N)cc3[nH]2)c1` to `Fc1ccccc1-c1nc(-c2nc3cc(Cl)c(Cl)cc3[nH]2)c2ccccn12`, the growth rises from 71.7% to 104%.

Going from `C=C(C)[C@@H]1CC[C@]2(C(=O)N3CCNCC3)CC[C@]3(C)[C@H](CC[C@@H]4[C@@]5(C)C/C(=C/c6ccncc6)C(=O)C(C)(C)[C@@H]5CC[C@]43C)[C@@H]12` to `Cn1cnc2c(N3CCN(C(=O)OCc4ccc5c(Cl)cc(Cl)c(O)c5n4)CC3)nc(Cl)nc21`, the growth falls from 111% to 62.7%.

Going from `NC(=N\N=C/c1ccc(O)cc1)/C(N)=N\N=C/c1ccc(O)cc1` to `O=S(=O)(NCCNc1nccc(-c2c(-c3cccc(O)c3)nc3sccn23)n1)c1ccc(F)cc1`, the growth falls from 84.5% to 76.4%.

Going from `Cn1c(=O)c2[nH]c(C3CC=CCC3)nc2n(C)c1=O` (stereo not drawn) to `O=C(O)C1CCCCN1c1nc(Cl)nc(Cl)n1` (stereo not drawn), the growth falls from 105% to 90%.

First: C=C[C@@H]1C[C@H](O)Cc2cc(F)ccc2N1
Second: O=C(O)COc1ccc(-c2cssc2=S)cc1
The growth of the first is higher: 93.8% for the first, 88.2% for the second.

First: CC(C)(C)N1CCC1C(N)=O (stereo not drawn)
Second: Cc1nc2ncccc2nc1Nc1ccc(S(=O)(=O)Nc2ccccn2)cc1
The growth of the first is higher: 136% for the first, 104% for the second.

system: CCRF-CEM leukemia; assay: as above; conditions: 10 µM unless noted

For `COc1cc(-c2nn(-c3cccc(NC(=O)Nc4cc(C(F)(F)F)cc(C(F)(F)F)c4)c3)cc2-c2ccncc2)ccc1Cl`, the growth was -27.3% (active).
For `O=[N+]([O-])c1cc(Cl)c2[nH]c3c(Cl)cc([N+](=O)[O-])cc3c2c1`, the growth was -39.9% (active).
In the case of `COc1cc(NCCCCCN)c2ncccc2c1`, the growth is reported as -24% (active).
With `C=C[C@@H]1C[C@H](O)Cc2cc(F)ccc2N1` the growth was -66% (active).
In the case of `CCCCN(CCCC)C(=N)c1ccnc2ccccc12`, the growth is reported as 8.24% (active).
`COc1cc(-c2nn(-c3cccc(NC(=O)c4cccc(C(F)(F)F)c4)c3)cc2-c2ccncc2)ccc1Cl` was tested, and the growth was 3.1% (active).

First: COc1ccc(C(=O)c2cc(OC)c3c(c2)OCO3)cc1O
Second: COc1ccc(-c2c(N)n[nH]c2-c2cc(OC)c3c(c2)OCCO3)cc1
The growth of the first is lower: 16.5% for the first, 73.7% for the second.

First: CCOC(=O)NNC(=S)Nc1ccccc1
Second: CCCOC(=O)n1cccc1
The growth of the first is higher: 106% for the first, 99.2% for the second.

Going from `N#Cc1c(-c2ccccc2)nc(SCC(=O)N2CCN(c3ccccc3)CC2)[nH]c1=O` to `C=C1c2nc3ccccc3n2C=C(c2ccc(Cl)cc2)N1Cc1ccccc1`, the growth falls from 100% to 78.9%.

Compared with `Cc1cc(C(C)(C)C)ccc1S`, `CCOC(=O)c1ccc2c(c1)c1c(C)c3cccnc3c(C)c1n2C` is lower in growth: 96% for the first, 47.9% for the second.

Compared with `CCOC(=O)C1=C(C)NC(C)=C(C(=O)OCC)C1(C)C`, `O=C(O)Cc1cccc(=O)c(O)c1C(=O)O` is higher in growth: 94.4% for the first, 98.3% for the second.

Compared with `COc1ccc(CNCCCN2C(=O)c3ccc4c5c(ccc(c35)C2=O)C(=O)N(CCCNCCCCNCCCN)C4=O)c(OC)c1OC`, `Cc1ccc(Cc2c(C=O)nc(N)[nH]c2=O)c2ccccc12` is higher in growth: 16.5% for the first, 80% for the second.

Compared with `NNc1cccc(/C=C/c2ccccc2)cc1=O`, `c1ccc(-c2nnc(-c3ccccn3)s2)nc1` is higher in growth: 14.1% for the first, 80.8% for the second.

Going from `O=C(/C=C/c1cc(-c2ccc3c(c2)OCO3)n[nH]1)c1ccc2c(c1)OCO2` to `O=S(=O)(NCCNc1nccc(-c2c(-c3cccc(O)c3)nc3sccn23)n1)c1ccc(F)cc1`, the growth falls from 72.9% to 41.7%.

First: CCN(CC)c1ccc(CNc2ccnc3ccccc23)cc1
Second: Cc1nc2ncccc2nc1Nc1ccc(S(=O)(=O)Nc2ccccn2)cc1
The growth of the first is lower: 53.3% for the first, 107% for the second.

First: C=C(C)[C@@H]1CC[C@]2(C(=O)N3CCNCC3)CC[C@]3(C)[C@H](CC[C@@H]4[C@@]5(C)C/C(=C/c6ccncc6)C(=O)C(C)(C)[C@@H]5CC[C@]43C)[C@@H]12
Second: COc1cc(-c2nn(C(=O)NS(=O)(=O)c3ccccc3)cc2-c2ccncc2)ccc1Cl
The growth of the first is higher: 101% for the first, 92.8% for the second.

Going from `Fc1ccccc1-c1nc(-c2nc3cc(Cl)c(Cl)cc3[nH]2)c2ccccn12` to `Cn1cnc2c(N3CCN(C(=O)OCc4ccc5c(Cl)cc(Cl)c(O)c5n4)CC3)nc(Cl)nc21`, the growth falls from 81.9% to 37.6%.

Compared with `NC(=N\N=C/c1ccc(O)cc1)/C(N)=N\N=C/c1ccc(O)cc1`, `O=C(O)COc1ccc(-c2cssc2=S)cc1` is higher in growth: 10.8% for the first, 90.3% for the second.

Going from `Cn1c(=O)c2[nH]c(C3CC=CCC3)nc2n(C)c1=O` (stereo not drawn) to `O=C(O)C1CCCCN1c1nc(Cl)nc(Cl)n1` (stereo not drawn), the growth rises from 104% to 105%.

Compared with `CC(C)CC1NC(C)(C)CO1` (stereo not drawn), `CC(C)(C)N1CCC1C(N)=O` (stereo not drawn) is lower in growth: 102% for the first, 93% for the second.

`COc1ccc(-c2cnnn2-c2nonc2-n2cccc2)cc1OC` showed a growth of 54.7%.
